In PubChem BioAssay (NCI) one finds growth inhibition data, which are given here for ten compounds.

Each structure is given as a SMILES string. About 79,000 compounds went through this panel and 15% of them were active in at least one assay; those are over-represented in the sample as a whole. Unmarked numbers belong to inactive results. Activity calls are given as the source filed them. No stated cut-off is given here; in the data, active means growth inhibition above about 70%; inactive means the rest.

Assay [1] can be described thus: NCI Yeast Anticancer Drug Screen. Data for the rad50 strain (AID 155).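 Further: 0% = growth of vehicle-only cultures of the same strain.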 Conditions: S. cerevisiae rad50 strain growth inhibition, stronger effect = higher value. The gist of the method: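 Compounds were tested on a yeast strain with an engineered DNA damage repair alteration; the reported value is growth inhibition normalised to vehicle treatment.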
The nature of assay [2]: NCI Yeast Anticancer Drug Screen. Data for the mec2-1 strain (AID 157). Conditions: S. cerevisiae mec2-1 strain, stronger effect = higher value. The gist of the method: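 Vehicle-treated cultures served as reference for growth inhibition of compound-exposed mec2-1 yeast.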
Assay [3] can be described thus: NCI Yeast Anticancer Drug Screen. Data for the sgs1 mgt1 strain (AID 161).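 Further: 0% = growth of cultures given vehicle only.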 As to conditions: S. cerevisiae sgs1 mgt1 strain, stronger effect = higher value. The gist of the method:
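Inhibition of yeast growth, normalised to vehicle-treated controls, is reported for a strain bearing genetic alterations in DNA damage repair.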

Assay [4] in a line: NCI Yeast Anticancer Drug Screen. Data for the cln2 rad14 strain (AID 165).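 Further: 0% = growth equal to vehicle treated cultures.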 Conditions: S. cerevisiae cln2 rad14 strain, stronger effect = higher value. The gist of the method: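 Each compound was tested on cln2 rad14 yeast. Inhibition of growth was calculated against vehicle-exposed controls.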
Assay [5] in a line: NCI Yeast Anticancer Drug Screen. Data for the bub3 strain (AID 167). Conditions: S. cerevisiae bub3 mutant strain, stronger effect = higher value. The gist of the method: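 Growth of a checkpoint-deficient yeast mutant is measured after compound exposure. Values represent inhibition relative to vehicle.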
The nature of assay [6]: NCI Yeast Anticancer Drug Screen. Data for the mlh1 rad18 strain (AID 175). As to conditions: S. cerevisiae mlh1 rad18 strain growth inhibition, stronger effect = higher value. The gist of the method: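 Vehicle-treated cultures served as the reference for growth inhibition in a yeast strain carrying DNA damage repair alterations exposed to each compound.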
The mark [7] stands for this setting: at 5.0 µM (retest, dose inferred, filed as 0.5).
Setting [8] is: at 50.0 µM (retest, dose inferred, filed as 5.0).

In the case of `COc1ccc(CSC(=S)Nc2ccc(Cl)c(C(F)(F)F)c2)cc1`, the growth inhibition in assay [1] (setting [7]) is 27%; in assay [1] (setting [8]), 30%; in assay [1] (at 50.0 µM) it was 89.7% (active); in assay [2] (setting [7]), 15%; in assay [2] (setting [8]), 16%; in assay [2] (at 50.0 µM), 90.2% (active). The growth inhibition was 43% in assay [3] (setting [7]); 49% in assay [3] (setting [8]); 89% (active) in assay [3] (at 50.0 µM); 44% in assay [4] (setting [7]); 38% in assay [4] (setting [8]); 88.7% (active) in assay [4] (at 50.0 µM). Also, the growth inhibition in assay [5] (setting [7]) is 47%; in assay [5] (setting [8]), 63%; in assay [5] (at 50.0 µM), 88.3% (active); in assay [6] (setting [7]) it was 17%; in assay [6] (setting [8]) it was 21%; in assay [6] (at 50.0 µM), 87.2% (active).
With `CS(=O)(=O)OCCN(CCOS(C)(=O)=O)c1ccc(N=Nc2ccccc2)cc1`, the growth inhibition was 32% in assay [1] (setting [7]); 82% (active) in assay [1] (setting [8]); 57.7% in assay [1] (at 50.0 µM); 15% in assay [2] (setting [7]); 73% (active) in assay [2] (setting [8]); 45% in assay [2] (at 50.0 µM). The growth inhibition in assay [3] (setting [7]) is 52%; in assay [3] (setting [8]), 88% (active); in assay [3] (at 50.0 µM), 46%; in assay [4] (setting [7]), 45%; in assay [4] (setting [8]) it was 96% (active); in assay [4] (at 50.0 µM), 49.8%. In addition, the growth inhibition is 56% in assay [5] (setting [7]); 84% (active) in assay [5] (setting [8]); 39.5% in assay [5] (at 50.0 µM); 22% in assay [6] (setting [7]); 69% in assay [6] (setting [8]); 76.8% (active) in assay [6] (at 50.0 µM).
In the case of `ClC1=C(Cl)C(Cl)(C(Cl)(Cl)Cl)C(Cl)=C1Cl`, the growth inhibition in assay [1] (setting [7]) is 99% (active); in assay [1] (setting [8]), 98% (active); in assay [1] (at 50.0 µM), 99.6% (active); in assay [2] (setting [7]) it was 100% (active); in assay [2] (setting [8]), 99% (active); in assay [2] (at 50.0 µM), 99.6% (active). The growth inhibition is 99% (active) in assay [3] (setting [7]); 98% (active) in assay [3] (setting [8]); 99.7% (active) in assay [3] (at 50.0 µM); 99% (active) in assay [4] (setting [7]); 98% (active) in assay [4] (setting [8]); 99.4% (active) in assay [4] (at 50.0 µM). Further, the growth inhibition in assay [5] (setting [7]) is 99% (active); in assay [5] (setting [8]) it was 98% (active); in assay [5] (at 50.0 µM), 99.7% (active); in assay [6] (setting [7]) it was 99% (active); in assay [6] (setting [8]), 98% (active); in assay [6] (at 50.0 µM), 99.4% (active).
With `CCOC(=O)/C=C(/Cl)C(=O)OCC`, the growth inhibition in assay [1] (setting [7]) is 12%; in assay [1] (setting [8]), 98% (active); in assay [1] (at 50.0 µM) it was 98.5% (active); in assay [2] (setting [7]) it was 5%; in assay [2] (setting [8]), 99% (active); in assay [2] (at 50.0 µM), 99.4% (active). Further, the growth inhibition in assay [3] (setting [7]) is 7%; in assay [3] (setting [8]), 98% (active); in assay [3] (at 50.0 µM) it was 99.5% (active); in assay [4] (setting [7]) it was 1%; in assay [4] (setting [8]), 99% (active); in assay [4] (at 50.0 µM) it was 99% (active). The growth inhibition is 18% in assay [5] (setting [7]); 99% (active) in assay [5] (setting [8]); 99.2% (active) in assay [5] (at 50.0 µM); 6% in assay [6] (setting [7]); 99% (active) in assay [6] (setting [8]); 99.1% (active) in assay [6] (at 50.0 µM).
`COc1cccc(/C=N/N(C)C)c1O`: the growth inhibition was 0% in assay [1] (setting [7]); 29% in assay [1] (setting [8]); 56% in assay [1] (at 50.0 µM); -6% in assay [2] (setting [7]); -17% in assay [2] (setting [8]); 9.05% in assay [2] (at 50.0 µM). For the same compound, the growth inhibition is -2% in assay [3] (setting [7]); 21% in assay [3] (setting [8]); -1.75% in assay [3] (at 50.0 µM); 0% in assay [4] (setting [7]); -8% in assay [4] (setting [8]); 11.4% in assay [4] (at 50.0 µM). The growth inhibition in assay [5] (setting [7]) is 12%; in assay [5] (setting [8]), 29%; in assay [5] (at 50.0 µM), 1.4%; in assay [6] (setting [7]) it was 7%; in assay [6] (setting [8]) it was 28%; in assay [6] (at 50.0 µM) it was 19.6%.
As to `CCOC(=O)C(=C=C=C(c1ccccc1)c1ccccc1)C(=O)OCC`, the growth inhibition is -3% in assay [1] (setting [7]); 6% in assay [1] (setting [8]); 33.9% in assay [1] (at 50.0 µM); -2% in assay [2] (setting [7]); 17% in assay [2] (setting [8]); 23.5% in assay [2] (at 50.0 µM). The growth inhibition was -3% in assay [3] (setting [7]); 40% in assay [3] (setting [8]); 78.2% (active) in assay [3] (at 50.0 µM); 0% in assay [4] (setting [7]); 1% in assay [4] (setting [8]); 50.1% in assay [4] (at 50.0 µM). Besides, the growth inhibition in assay [5] (setting [7]) was -4%; in assay [5] (setting [8]), 6%; in assay [5] (at 50.0 µM) it was 31%; in assay [6] (setting [7]), -4%; in assay [6] (setting [8]), 6%; in assay [6] (at 50.0 µM), 50.5%.
Take `CC(C)(C)C(=O)CC(=O)C(F)(F)C(F)(F)C(F)(F)F.[Ag]`: the growth inhibition in assay [1] (setting [7]) was 97% (active); in assay [1] (setting [8]) it was 98% (active); in assay [1] (at 50.0 µM), 91.8% (active); in assay [2] (setting [7]), 99% (active); in assay [2] (setting [8]), 99% (active); in assay [2] (at 50.0 µM) it was 93% (active). Moreover, the growth inhibition in assay [3] (setting [7]) is 99% (active); in assay [3] (setting [8]), 99% (active); in assay [3] (at 50.0 µM), 90% (active); in assay [4] (setting [7]) it was 92% (active); in assay [4] (setting [8]), 99% (active); in assay [4] (at 50.0 µM), 89.6% (active). The growth inhibition in assay [5] (setting [7]) is 98% (active); in assay [5] (setting [8]), 98% (active); in assay [5] (at 50.0 µM), 87.8% (active); in assay [6] (setting [7]), 98% (active); in assay [6] (setting [8]), 98% (active); in assay [6] (at 50.0 µM), 88.4% (active).
As for `O=c1cc(-c2ccccc2)oc(-c2ccccc2)c1`, the growth inhibition in assay [1] (setting [7]) was -152%; in assay [1] (setting [8]) it was -105%; in assay [1] (at 50.0 µM), 82.4% (active); in assay [2] (setting [7]), -55%; in assay [2] (setting [8]), -50%; in assay [2] (at 50.0 µM), 19.4%. Moreover, the growth inhibition is -71% in assay [3] (setting [7]); -59% in assay [3] (setting [8]); 11% in assay [3] (at 50.0 µM); -68% in assay [4] (setting [7]); -82% in assay [4] (setting [8]); -20.1% in assay [4] (at 50.0 µM). In addition, the growth inhibition was -68% in assay [5] (setting [7]); -56% in assay [5] (setting [8]); 20% in assay [5] (at 50.0 µM); -123% in assay [6] (setting [7]); -103% in assay [6] (setting [8]); 43.6% in assay [6] (at 50.0 µM).
Turning to `O=C(O)c1c(-c2ccccc2)cc(-c2ccccc2)cc1-c1ccccc1`, the growth inhibition in assay [1] (setting [7]) was 93% (active); in assay [1] (setting [8]), 98% (active); in assay [1] (at 50.0 µM), 99.1% (active); in assay [2] (setting [7]), 90% (active); in assay [2] (setting [8]), 98% (active); in assay [2] (at 50.0 µM), 99.2% (active). The growth inhibition in assay [3] (setting [7]) was 93% (active); in assay [3] (setting [8]), 99% (active); in assay [3] (at 50.0 µM), 99.3% (active); in assay [4] (setting [7]), 90% (active); in assay [4] (setting [8]) it was 98% (active); in assay [4] (at 50.0 µM) it was 97.8% (active). The growth inhibition in assay [5] (setting [7]) was 88% (active); in assay [5] (setting [8]) it was 95% (active); in assay [5] (at 50.0 µM) it was 98.2% (active); in assay [6] (setting [7]) it was 92% (active); in assay [6] (setting [8]), 98% (active); in assay [6] (at 50.0 µM), 98.9% (active).
For `N=c1scc(-c2ccccc2)n1/N=C/c1cccnc1`, the growth inhibition in assay [1] (setting [7]) was 1%; in assay [1] (setting [8]), 95% (active); in assay [1] (at 50.0 µM), 96.6% (active); in assay [2] (setting [7]), 3%; in assay [2] (setting [8]), 96% (active); in assay [2] (at 50.0 µM), 86.3% (active). In addition, the growth inhibition in assay [3] (setting [7]) is 7%; in assay [3] (setting [8]), 98% (active); in assay [3] (at 50.0 µM) it was 96.5% (active); in assay [4] (setting [7]), 11%; in assay [4] (setting [8]), 95% (active); in assay [4] (at 50.0 µM), 96.2% (active). Besides, the growth inhibition is 5% in assay [5] (setting [7]); 96% (active) in assay [5] (setting [8]); 50.6% in assay [5] (at 50.0 µM); -14% in assay [6] (setting [7]); 96% (active) in assay [6] (setting [8]); 95.8% (active) in assay [6] (at 50.0 µM).
